Reference: PubChem BioAssay (Tox21)
Results filed as inconclusive are left out. Unmarked numbers belong to inactive results. Activity calls are given as the source filed them. The call rests on the fitted dose curve.

molecular target: Progesterone receptor (Homo sapiens) (UniProt P06401); experiment: qHTS assay to identify small molecule agonists of the progesterone receptor (PR) signaling pathway (AID 1346784); conditions: PR-UAS-bla HEK293T, beta-lactamase FRET ratio, 16 h; series mostly up to 92.4 µM; activation: at the top concentration; further: nearly all actives have a fitted effect of over 30% in size
Text: U.S. Tox21 Program National Center for Advancing Translational Sciences [NCATS] NIH Chemical Genomics Center [NCGC] U.S. Environmental Protection Agency [EPA] National Institutes of Environmental Health Sciences [NIEHS] National Toxicology Program [NTP] U.S. Food and Drug Administration [FDA] […] Endocrine disrupting chemicals (EDCs) and their interactions with steroid hormone receptors like PR causes disruption of normal endocrine function. To identify the compounds that activate PR signaling, a PR-UAS-bla GripTite cell line i.e. PR-UAS-bla HEK 293T (Invitrogen, Carlsbad, CA, USA) containing a beta-lactamase reporter gene under the control of an Upstream Activator Sequence (UAS) was used to screen Tox21 10K compound library.
Tox21 Assay Protocol Summary: PR-UAS-bla HEK 293T cells were dispensed at 3,000 cells/5 uL of assay medium containing 2% charcoal stripped FBS per well into black wall/clear-bottom 1536-well plates using a Multidrop Combi (ThermoFisher Scientific, Waltham, MA) dispenser. After the assay plates were incubated at a 37C and 5% CO2 for 6hr, 23 nL of compounds dissolved in DMSO, positive controls or DMSO only was transferred to the assay plate by a Pintool station (Kalypsys, San Diego, CA). The plates were incubated at 37C and 5% CO2 for 16hr. Then 1 uL of LiveBLAzer B/G FRET substrate was added using a BioRAPTR FRD (Flying Reagent Dispenser, Aurora Discovery, San Diego, CA). After the plates were incubated at room temperature for 2 hours, fluorescence intensity was measured by an Envision plate reader (PerkinElmer, Shelton, CT).
On the % scale 0 is the no-effect control and ±100 the full control effect.

Progesterone receptor (Homo sapiens), sequence (P06401 whole entry, looked up): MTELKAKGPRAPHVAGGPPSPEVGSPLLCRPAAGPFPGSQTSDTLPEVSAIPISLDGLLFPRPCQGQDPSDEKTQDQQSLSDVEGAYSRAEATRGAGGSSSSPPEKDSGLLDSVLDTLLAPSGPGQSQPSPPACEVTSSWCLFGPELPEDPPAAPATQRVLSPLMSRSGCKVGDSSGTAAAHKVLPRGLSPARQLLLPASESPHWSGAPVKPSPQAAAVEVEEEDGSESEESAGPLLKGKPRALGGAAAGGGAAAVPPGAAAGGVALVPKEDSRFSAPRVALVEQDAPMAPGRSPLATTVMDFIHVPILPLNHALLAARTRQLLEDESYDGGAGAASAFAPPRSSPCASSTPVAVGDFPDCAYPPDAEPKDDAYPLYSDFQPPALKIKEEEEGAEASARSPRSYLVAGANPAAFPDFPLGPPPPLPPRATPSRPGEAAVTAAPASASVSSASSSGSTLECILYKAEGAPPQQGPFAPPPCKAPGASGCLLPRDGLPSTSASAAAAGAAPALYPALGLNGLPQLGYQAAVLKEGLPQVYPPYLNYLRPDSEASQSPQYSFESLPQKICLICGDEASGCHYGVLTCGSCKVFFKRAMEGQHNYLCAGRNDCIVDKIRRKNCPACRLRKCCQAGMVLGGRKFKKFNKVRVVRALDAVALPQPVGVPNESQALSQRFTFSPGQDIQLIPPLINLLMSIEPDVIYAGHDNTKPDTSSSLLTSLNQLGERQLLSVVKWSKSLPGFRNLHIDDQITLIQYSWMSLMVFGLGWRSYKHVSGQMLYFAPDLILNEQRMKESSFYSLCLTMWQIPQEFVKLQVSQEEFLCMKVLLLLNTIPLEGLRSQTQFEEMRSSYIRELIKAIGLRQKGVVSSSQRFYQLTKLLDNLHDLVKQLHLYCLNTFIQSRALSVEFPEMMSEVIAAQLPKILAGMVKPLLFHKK

Compound	activation	Potency
CC(=O)Nc1c(I)cc(I)c(C(=O)O)c1I	-1.25% [at 42.5 µM]	
CN(C(=O)c1c(O)c2ccccc2n(C)c1=O)c1ccccc1	-0.52% [at 42.5 µM]	
O=[N+]([O-])c1ccc(F)cc1F	-0.625%	
CCCN(CCC)CCc1cccc2c1CC(=O)N2	-1.84% [at 42.5 µM]	
OCCOc1ccc(OCCO)cc1	1.81%	
CC(NC(CCc1ccccc1)C(=O)O)C(=O)N1C(=O)N(C)CC1C(=O)O (stereo not given)	-0.0135% [at 42.5 µM]	
CCCCC(CC)COC(=O)c1ccccc1O (stereo not given)	-2.57% [at 42.5 µM]	
COCCCOCCCOC	-1.37%	
Nc1nc2c(ncn2COC(CO)CO)c(=O)[nH]1	-1.87% [at 42.5 µM]	
Cn1cc(S(C)=O)c(=O)c2ccc(F)cc21 (stereo not given)	-0.32% [at 42.5 µM]	
O=C(c1ccccc1)C1CCCCC1	-0.92%	
CC(C)CNCC(C)C	-2.18%	
Nc1c[n+](N2CCOCC2)no1	-0.0408% [at 42.5 µM]	
CCCCCCCCCCCCCCCCC	-1.99%	
NC(=O)c1cn(Cc2c(F)cccc2F)nn1	1.52% [at 42.5 µM]	
CC[N+](C)(C)c1cccc(O)c1	-1.05% [at 42.5 µM]	
CC(C)(C)c1nnc(NS(=O)(=O)c2ccccc2)s1	-4.63% [at 42.5 µM]	
Cn1c(N)c(N=O)c(=O)n(C)c1=O	-1.33%	
CN1CCCC1	-0.179%	
CCCCCCOC(=O)CCCCC(=O)OCCCCCC	-1.13%	

Compound	activation	Potency
Cc1nc2c([nH]1)c(=O)n(C)c(=O)n2Cc1ccco1	0.0244% [at 42.5 µM]	
CN(C)CCCSc1ccccc1NC(=O)/C=C/c1ccccc1	-3.7% [at 42.5 µM]	
CCCN1CCCC[C@H]1C(=O)Nc1c(C)cccc1C	-1.34% [at 42.5 µM]	
Oc1ccc(C2CNCCc3c2cc(O)c(O)c3Cl)cc1 (stereo not given)	-1.35% [at 42.5 µM]	
Nc1c2c(nc3ccccc13)CCCC2O (stereo not given)	0.111% [at 42.5 µM]	
C1OCOCO1	-0.0709%	
N=C(N)c1ccccc1	-3.55%	
CC/C=C\CC/C=C/CO	0.0837%	
CCOC(=O)Nc1ccc(NCc2ccc(F)cc2)nc1N	0.0442% [at 42.5 µM]	
Cc1ccc(Cl)cc1Cl	-2.01%	
O=C1CC2CC1C1CCCC21 (stereo not given)	-0.279%	
COCCc1ccc(OCC(O)CNC(C)C)cc1 (stereo not given)		inactive
C[C@](N)(Cc1ccc(O)cc1)C(=O)O	-0.125% [at 8.39 µM]	
CC(=O)Nc1ccc(S(N)(=O)=O)cc1	0.207%	
Cc1ccc(C#N)cc1	1.63%	
N#Cc1ccc(C2CCCc3cncn32)cc1 (stereo not given)	-0.187% [at 42.5 µM]	
C=C(C)C(=O)OCCCCCCCC(C)C	0.376%	
COc1ccc(CCN(C)CCCC(C#N)(c2cc(OC)c(OC)c(OC)c2)C(C)C)cc1OC (stereo not given)	-4.02% [at 42.5 µM]	
CCCCC/C=C\CCC=O	-3.86%	
N=C(N)c1ccc2cc(OC(=O)c3ccc(N=C(N)N)cc3)ccc2c1	-0.84% [at 42.5 µM]	
